According to PubChem BioAssay AID1210 (NMMLSC, 2008):

biological target: Estrogen receptor beta (Homo sapiens) (UniProt Q92731); test: ERbeta ligand binders by competition, primary screen, cell-based, Cos7 ERbeta-GFP, flow cytometry (AID 1210); details: fluorescent estrogen binding, at 10 µM, stronger effect = higher value;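 also: 0% = DMSO vehicle wells and 100% = complete loss of labeled estradiol signal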
Sequence (Q92731 whole entry, looked up): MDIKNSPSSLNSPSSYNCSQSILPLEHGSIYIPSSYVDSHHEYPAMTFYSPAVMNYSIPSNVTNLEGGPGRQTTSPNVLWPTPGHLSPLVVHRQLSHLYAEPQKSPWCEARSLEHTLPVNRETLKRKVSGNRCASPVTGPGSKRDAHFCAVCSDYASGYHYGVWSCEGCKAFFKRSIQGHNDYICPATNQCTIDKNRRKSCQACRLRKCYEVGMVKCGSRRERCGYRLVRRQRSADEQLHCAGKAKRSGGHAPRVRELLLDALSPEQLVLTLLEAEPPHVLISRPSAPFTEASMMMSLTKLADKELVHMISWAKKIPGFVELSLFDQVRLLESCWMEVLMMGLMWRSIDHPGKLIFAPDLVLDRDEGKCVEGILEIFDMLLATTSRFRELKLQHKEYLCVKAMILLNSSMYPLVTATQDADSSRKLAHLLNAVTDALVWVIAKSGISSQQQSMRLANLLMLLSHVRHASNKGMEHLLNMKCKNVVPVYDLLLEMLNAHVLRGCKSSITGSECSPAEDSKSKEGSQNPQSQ

inhibition, inactive:
CN(C)S(=O)(=O)N(CC(=O)N(Cc1ccccc1)Cc1ccccc1)c1ccccc1 66%, COc1cccc(-c2cc(C(=O)Nc3cc(C)nn3-c3ccccc3)no2)c1 23%, O=c1oc2cc(O)c(Cl)cc2c2c1CCCC2 8%, CN(/N=C/c1cccnc1)c1cnn(-c2ccc(F)c(Cl)c2)c(=O)c1Cl 20%, CN(C)NC(=S)Nc1ccc2nc(-c3ccccn3)c(-c3ccccn3)nc2c1 25%
